The results in this text go back to PubChem BioAssay AID729 (The Scripps Research Institute Molecular Screening Center, 2007).

The whole screen tested about 97,000 compounds, of which about 450 (0.46%) were called active. Cut-off read from the data, not from the text of the source: active = activation above about 16%; inactive = the rest. This excerpt belongs to a sample that is enriched for actives.

The target in this assay is Sphingosine 1-phosphate receptor 2 (Homo sapiens) (UniProt O95136). Nature of the assay: S1P2 receptor agonists, primary screen, cell-based (AID 729).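 Note: 0% = vehicle low control and 100% = maximal reference agonist.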 Conditions: S1P2-expressing cell line, agonist reporter read-out; at 4.5 µM; active compounds read high.
Sequence of Sphingosine 1-phosphate receptor 2 (Homo sapiens) (O95136 whole entry, looked up): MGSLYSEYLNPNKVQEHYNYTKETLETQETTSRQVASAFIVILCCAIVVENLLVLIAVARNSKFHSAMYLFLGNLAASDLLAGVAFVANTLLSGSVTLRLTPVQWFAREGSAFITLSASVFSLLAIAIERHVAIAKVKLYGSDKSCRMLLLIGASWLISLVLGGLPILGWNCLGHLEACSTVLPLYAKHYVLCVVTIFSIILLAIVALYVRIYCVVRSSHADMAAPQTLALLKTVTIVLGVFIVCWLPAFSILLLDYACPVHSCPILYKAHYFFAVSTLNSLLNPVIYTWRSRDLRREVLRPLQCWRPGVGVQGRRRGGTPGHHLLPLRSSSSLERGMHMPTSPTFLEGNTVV
As to `CNC(=O)CN1C(=O)c2ccccc2S1(=O)=O`, the activation is -1.63% (inactive).
As for `COC(=O)c1cc(OC)c(OC)cc1NC(=O)CSc1ccc(C)cc1`, the activation was -4.04% (inactive).
Regarding `CCn1cc(C(=O)NCc2ccc3c(c2)OCO3)c2cc(OC)c(OC)cc2c1=O`, the activation is 14.1% (inactive).
As for `CCc1ccc(NC(=O)CN2C(=O)CSC2=O)cc1`, the activation is -3.93% (inactive).
The value for `Cc1cc(C)c(S(=O)(=O)NCC2CCC(C(=O)NCc3ccc4c(c3)OCO4)CC2)c(C)c1` (stereo not drawn) was -5.15% (inactive).
For the molecule `O=c1oc2c(Cl)cc(Cl)cc2cc1-c1nnc(Nc2ccccc2F)s1`, the activation is -0.35% (inactive).
In the case of `CN(C)CCNC(=O)Nc1cccc(Cl)c1Cl`, the activation was -3.84% (inactive).
With `Cc1cc(C)c2nc(NC(=O)c3ccc4c(c3)OCO4)sc2c1`, the activation was -8.01% (inactive).
With `O=C(Cc1ccc2c(c1)CCCC2)Nc1ccccc1Cl`, the activation is -3.38% (inactive).
Turning to `COc1ccc(-c2nc3ccccc3n2CCC(C)C)cc1OC`, the activation is -4.13% (inactive).
`Cc1ccccc1-c1nnc(SCC(=O)NCc2ccc3c(c2)OCO3)n1C`: the activation was -6.95% (inactive).
With `CC(C)C(=O)Nc1nnc(Sc2ccc(N(C)C)cc2)s1` the figure was -5.86% (inactive); with `COc1cc2c(cc1OC)C(C(=O)NCc1ccco1)C1c3ccccc3CCN1C2=O` (stereo not drawn), -4.83% (inactive).
For `Cc1ccc(-n2cc3ccc([N+](=O)[O-])cc3n2)cc1`, the activation is -0.28% (inactive).
As to `N#CCSc1nc2c(c(=O)n1Cc1ccccc1)C1(CCCC1)Cc1ccccc1-2`, the activation was -7.66% (inactive).
The value for `Cc1nc(C)c(C(=O)N(c2ccc(C)c(C)c2)C(C(=O)NCc2ccco2)c2ccccc2)s1` (stereo not drawn) was -5.57% (inactive); that for `CCOc1nc(NCCN2CCOCC2)nc(Nc2ccc(C)cc2)n1` was -6.53% (inactive); that for `Cc1cc(C)n(-c2nc(O)cc(=O)[nH]2)n1` was -4.33% (inactive).
The value for `CC(C)(C)C(=O)Cn1c(NCCO)nc2ccccc21` was 0.17% (inactive); that for `O=C(CCCCCn1c(=O)[nH]c2ccccc2c1=O)NCCc1c[nH]c2ccccc12` was -8.42% (inactive); that for `O=C(Cc1ncc(C(F)(F)F)cc1Cl)Nc1cccc(Br)c1` was -3.95% (inactive).
The value for `COc1cc(C2C(C(=O)OCCC#N)=C(C)NC3=C2S(=O)(=O)c2ccccc23)cc(OC)c1OC` (stereo not drawn) was 26.2% (active); that for `CCCC1(C(=O)OCC)NC(c2ccc(N(C)C)cc2)C2C(=O)N(c3ccc4c(c3)OCCO4)C(=O)C21` (stereo not drawn) was -0.77% (inactive).
Turning to `Nc1nnc(SCCN2C(=O)c3ccccc3S2(=O)=O)s1`, the activation was 17.5% (active).
With `CC12CN3CC(C)(CN(C1)C3c1ccc(Cl)cc1Cl)C2=O` (stereo not drawn), the activation is -3.81% (inactive).
In the case of `O=C(Nc1ccn(Cc2ccccc2F)n1)c1ccc(COc2ccc(Cl)cc2Cl)o1`, the activation was -5.78% (inactive).
As to `O=Cc1c(N2CCN(c3cccc(Cl)c3)CC2)nc2ccccn2c1=O`, the activation was -4.84% (inactive).
On to `Nc1c(C(=O)NCc2ccccc2)sc2nc3c(cc12)C(=O)CCC3`, for which the activation was -2.41% (inactive).
On to `Cc1ccc(-n2ccc(=O)c(C(=O)O)n2)cc1`, for which the activation is -0.77% (inactive).
`N#Cc1ccc(-c2ccc(Cl)cc2)nc1Oc1ccc(F)cc1`: the activation was -3.88% (inactive).
Regarding `Cc1nn(Cc2ccc(C(=O)N3N=C(C(F)F)CC3(O)C(F)F)cc2)c(C)c1[N+](=O)[O-]` (stereo not drawn), the activation was -4.76% (inactive).
Regarding `CCOc1c2ccc(C(=O)NCc3ccc4c(c3)OCO4)cc2nn1C`, the activation is -2.43% (inactive).
Turning to `Cc1sc2nc(SCC(N)=O)n(C)c(=O)c2c1C`, the activation is -6.32% (inactive).
`Cc1nnc(SCC(=O)Nc2ncc3c(n2)CC(C)(C)CC3=O)s1`: the activation is -4.47% (inactive).
Regarding `CN(C)c1ccnc2sc3c(=O)n(-c4ccc(Cl)cc4)cnc3c12`, the activation is -3.21% (inactive).
With `CNC(=O)c1csc(-c2ccccc2)n1` the figure was -5.56% (inactive); with `COc1ccc(SCc2noc(C(=O)NCC3CCCO3)c2C(=O)O)cc1` (stereo not drawn), -7.32% (inactive); with `Cc1ccc(C2C(C#N)C(C#N)N3CCCN23)cc1` (stereo not drawn), -4.89% (inactive).
The value for `CCCc1nc2oc3c(OCC)ncnc3c2c2c1COC(C)(C)C2` was -0.19% (inactive); that for `CCCc1nnc(NC(=O)CN2C(=O)c3ccccc3S2(=O)=O)s1` was -3.54% (inactive).
`Nc1nc(Br)c2ccccc2c1-c1ccc(F)cc1`: the activation is 4.89% (inactive).
Take `COc1cccc(N=c2oc3c(C)ncc(CO)c3cc2C(N)=O)c1`: the activation is -4.4% (inactive).
Turning to `Cc1nnc(SC(C)C(=O)Nc2ccc(S(=O)(=O)NC3CCCCC3)cc2)s1` (stereo not drawn), the activation was -4.5% (inactive).
With `CCc1nc(Nc2ccc3nccnc3c2)c2oc3ccccc3c2n1`, the activation was 46.5% (active).
On to `COc1ccc(N(CCC#N)S(=O)(=O)c2ccc(Cl)cc2)cc1`, for which the activation is -1.5% (inactive).
With `O=C(Nc1ccccc1)c1ccc2nsnc2c1` the figure was -2.63% (inactive).
On to `CCCCSc1[nH]c(=O)c(C(=O)OCC)cc1C#N`, for which the activation was -3.23% (inactive).
In the case of `O=C(O)COc1ccc(-c2nccc(-c3cccs3)n2)cc1`, the activation was -4.12% (inactive).
Take `Oc1ccccc1CNc1ncc(Br)cc1Br`: the activation was -9.29% (inactive).
The value for `COCCOC(=O)C1=C(C)Nc2nc(C)nn2C1c1ccccc1` (stereo not drawn) was 0.76% (inactive).
With `CCOc1ccccc1N(CC(=O)Nc1ccccc1C(=O)OC)S(C)(=O)=O` the figure was -7.41% (inactive); with `N/C(=N\OC(=O)CCC1CCCCC1)c1ccccn1`, -3.14% (inactive).
The value for `COc1ccc(-c2nnc(SCc3cccnc3)o2)cc1` was -3.86% (inactive); that for `O=C(/C=C/c1cccs1)c1cc(Cl)ccc1OC(=O)N1CCOCC1` was -8.27% (inactive).
On to `CSCCC(NC(=O)COc1ccccc1)C(=O)OCC(=O)c1cc2ccccc2o1` (stereo not drawn), for which the activation was 0.32% (inactive).
As to `COc1ccc(Cc2nnc(SCC(=O)c3cccc([N+](=O)[O-])c3)n2C)cc1`, the activation is -3.41% (inactive).
`OC(C#CCN1CCOCC1)(c1ccccc1)C1CCCCC1` (stereo not drawn): the activation was -4.7% (inactive).
The value for `COc1ccccc1N1CC(C(=O)Nc2ccc(S(=O)(=O)N3CCOCC3)cc2)CC1=O` (stereo not drawn) was -6.57% (inactive); that for `Cc1noc(C)c1CSCC(=O)Nc1nc2ccc(Oc3ccccc3)cc2s1` was -9.84% (inactive); that for `COC(=O)C1=CN(C)C=C(C(=O)OC)C1c1ccc(Cl)cc1Cl` was 32.1% (active).
With `O=C(NCc1ccc(Cl)cc1)c1cc(=O)nc2sc(-c3ccccc3)nn12` the figure was -3.55% (inactive); with `Cc1c(NC(=O)c2cc(-c3ccc(Cl)s3)nc3ccccc23)c(=O)n(-c2ccccc2)n1C`, -14.2% (inactive).
The value for `CCOc1c(Cl)cc(/C=N/O)cc1OC` was -3.93% (inactive).
For `CCN(CC)CCCNC(=O)CCc1ccccc1`, the activation is -2.5% (inactive).
With `CCn1c(=N)c(S(=O)(=O)c2ccc(F)cc2)cc2c(=O)n3ccccc3nc21` the figure was 34.3% (active).
With `CN(C)c1ccc(/C=C2\NC(=S)N(Cc3ccccc3)C2=O)cc1` the figure was -4.43% (inactive); with `c1ccc2c(-c3nn4nnnc4c4ccccc34)cccc2c1`, -3.13% (inactive); with `CSCc1cc(N(C)C)nc(SCc2ccc(Cl)cc2Cl)n1`, -6.28% (inactive).
On to `O=C1Nc2ccc(Br)cc2/C1=N/N=C/C1=C(N2CCOCC2)C(=C\c2ccccc2)/CC1`, for which the activation is -5.74% (inactive).
On to `COC(=O)c1ccccc1Oc1c(F)c(F)nc(N2CCOCC2)c1F`, for which the activation is -3.44% (inactive).
On to `Cc1ccc(CNC(=O)C2CCCN2C(=O)NCc2ccccc2)cc1` (stereo not drawn), for which the activation was -8.36% (inactive).
`CCOC(=O)c1cnc(SCC(=O)Nc2ccccc2C(=O)OC)nc1N`: the activation is 1.96% (inactive).
Consider `COc1ccc(CCNC(=O)CN(c2ccccc2)S(C)(=O)=O)cc1OC`, for which the activation is -5.51% (inactive).
`CC(C)(C)OC(=O)c1c(N)n(CCCN2CCCC2=O)c2nc3ccccc3nc12`: the activation was 0.36% (inactive).
The value for `CCC(C)n1c(-c2cc(OC)c(OC)c(OC)c2)nc2nc3ccccc3nc21` (stereo not drawn) was 16.8% (active).
As for `Cc1ccc(-n2c(SCC(=O)Nc3ccc4c(c3)OCO4)nnc2-c2ccccn2)cc1`, the activation is -1.29% (inactive).
`Cc1ccc(S(=O)(=O)N2CCN(S(=O)(=O)N3CCOCC3)CC2)cc1`: the activation is -6.81% (inactive).
With `Cc1ccc(-n2c(=O)c(C#N)cc3c(=O)n4ccccc4nc32)cc1C`, the activation was 5.21% (inactive).
As to `O=c1[nH]c(-c2cccs2)nc2ccccc12`, the activation is 71.4% (active).
With `Fc1ccc(CNc2nc3ccccc3n3nnnc23)cc1`, the activation is -7.16% (inactive).
In the case of `CCn1cc(C(=O)NCC2COc3ccccc3O2)c2cc(OC)c(OC)cc2c1=O` (stereo not drawn), the activation is 19.9% (active).
Regarding `CCCCCOC(=O)C1=C(C)Nc2nnnn2C1c1ccc(OC)c(OC)c1OC` (stereo not drawn), the activation is -4.69% (inactive).
For `O=C1/C(=C/c2cccs2)CCc2ccccc21`, the activation was -5.98% (inactive).
The value for `Cc1nc2ccc(C(=O)N3CCN(c4ccccc4)CC3)cc2s1` was -0.32% (inactive).
For the molecule `COc1ccc(-n2nnnc2SCC(=O)Nc2ccccc2)cc1`, the activation is -5.85% (inactive).
The value for `CCC(C)NC(=O)c1c(N)n(/N=C/c2cccs2)c2nc3ccccc3nc12` (stereo not drawn) was 11.4% (inactive).
Take `CC1CN(S(=O)(=O)c2ccccc2)C(C)CN1S(=O)(=O)c1ccccc1` (stereo not drawn): the activation is -2.5% (inactive).
On to `COc1ccc(C2C(C(C)=O)=C(O)C(=O)N2Cc2cccnc2)cc1` (stereo not drawn), for which the activation is -3.66% (inactive).
Consider `O=C(COc1ccc2c(C(F)(F)F)cc(=O)oc2c1)Nc1ccc2c(c1)OCCO2`, for which the activation was -0.82% (inactive).
On to `Cn1nnnc1SCC(=O)Nc1ccccc1C(=O)NC1CC1`, for which the activation was -4.5% (inactive).
Regarding `Cc1ccc(-c2nc(C)sc2CC(=O)O)cc1`, the activation was -2.07% (inactive).
On to `COc1ccccc1/C=C/C1=NC(=C\N(C)C)/C(=O)O1`, for which the activation is 3.03% (inactive).
`CC1(C)Cc2c(C#N)c(SCc3nc4ccccc4[nH]3)nc(N3CCOCC3)c2CO1`: the activation is 31% (active).
For `CCOC(=O)c1sc(NC(=O)c2ccncc2)nc1C`, the activation was -5.01% (inactive).
The value for `O=C(NCCc1ccccc1)c1ccc(NC2=NC3CS(=O)(=O)CC3S2)cc1` (stereo not drawn) was 0.04% (inactive); that for `COc1ccc2c(c1OC)C(=O)N(c1ncn[nH]1)C2` was 16.5% (active); that for `N#C/C(=C/c1ccc(Cl)cc1)NC(=O)c1ccccc1` was -4.04% (inactive).
With `CCc1nc(C)ccc1OCC(=O)N(CC)CC` the figure was -0.52% (inactive).
